# In PubChem BioAssay:
# Unmarked numbers belong to inactive results. Activity calls are given as the source filed them. Cut-off read from the data, not from the text of the source, unless noted: active = inhibition above about 30%; inactive = the rest.
# Experiments:
# [1] = biological target: Nuclear receptor coactivator 3 (Homo sapiens) (UniProt Q9Y6Q9); assay: SRC3 coactivator transcriptional activity inhibitors, confirmation, cell-based, luminescence, quadruplicate (AID 588792;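 active = mean inhibition over 43.08%, the solvent-only control mean plus 3 SD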;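 note: 0% = DMSO treated cells and 100% = gossypol at 36 µM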); settings: HEK293 GAL4-SRC3 luciferase reporter, at 3.6 µM, stronger effect = higher value
# [2] = system: transactivating tegument protein VP16 (Human herpesvirus 1), Gal4-VP16 luciferase reporter; assay: VP16 transactivation inhibitors, counter-screen for SRC3 inhibitor project, cell-based, luminescence, high throughput (AID 588794); settings: mammalian cells, VP16-driven luciferase reporter luminescence; at 3.6 µM; stronger effect = higher value
# Nuclear receptor coactivator 3 (Homo sapiens), sequence (Q9Y6Q9 whole entry, looked up, the tested form may be a part): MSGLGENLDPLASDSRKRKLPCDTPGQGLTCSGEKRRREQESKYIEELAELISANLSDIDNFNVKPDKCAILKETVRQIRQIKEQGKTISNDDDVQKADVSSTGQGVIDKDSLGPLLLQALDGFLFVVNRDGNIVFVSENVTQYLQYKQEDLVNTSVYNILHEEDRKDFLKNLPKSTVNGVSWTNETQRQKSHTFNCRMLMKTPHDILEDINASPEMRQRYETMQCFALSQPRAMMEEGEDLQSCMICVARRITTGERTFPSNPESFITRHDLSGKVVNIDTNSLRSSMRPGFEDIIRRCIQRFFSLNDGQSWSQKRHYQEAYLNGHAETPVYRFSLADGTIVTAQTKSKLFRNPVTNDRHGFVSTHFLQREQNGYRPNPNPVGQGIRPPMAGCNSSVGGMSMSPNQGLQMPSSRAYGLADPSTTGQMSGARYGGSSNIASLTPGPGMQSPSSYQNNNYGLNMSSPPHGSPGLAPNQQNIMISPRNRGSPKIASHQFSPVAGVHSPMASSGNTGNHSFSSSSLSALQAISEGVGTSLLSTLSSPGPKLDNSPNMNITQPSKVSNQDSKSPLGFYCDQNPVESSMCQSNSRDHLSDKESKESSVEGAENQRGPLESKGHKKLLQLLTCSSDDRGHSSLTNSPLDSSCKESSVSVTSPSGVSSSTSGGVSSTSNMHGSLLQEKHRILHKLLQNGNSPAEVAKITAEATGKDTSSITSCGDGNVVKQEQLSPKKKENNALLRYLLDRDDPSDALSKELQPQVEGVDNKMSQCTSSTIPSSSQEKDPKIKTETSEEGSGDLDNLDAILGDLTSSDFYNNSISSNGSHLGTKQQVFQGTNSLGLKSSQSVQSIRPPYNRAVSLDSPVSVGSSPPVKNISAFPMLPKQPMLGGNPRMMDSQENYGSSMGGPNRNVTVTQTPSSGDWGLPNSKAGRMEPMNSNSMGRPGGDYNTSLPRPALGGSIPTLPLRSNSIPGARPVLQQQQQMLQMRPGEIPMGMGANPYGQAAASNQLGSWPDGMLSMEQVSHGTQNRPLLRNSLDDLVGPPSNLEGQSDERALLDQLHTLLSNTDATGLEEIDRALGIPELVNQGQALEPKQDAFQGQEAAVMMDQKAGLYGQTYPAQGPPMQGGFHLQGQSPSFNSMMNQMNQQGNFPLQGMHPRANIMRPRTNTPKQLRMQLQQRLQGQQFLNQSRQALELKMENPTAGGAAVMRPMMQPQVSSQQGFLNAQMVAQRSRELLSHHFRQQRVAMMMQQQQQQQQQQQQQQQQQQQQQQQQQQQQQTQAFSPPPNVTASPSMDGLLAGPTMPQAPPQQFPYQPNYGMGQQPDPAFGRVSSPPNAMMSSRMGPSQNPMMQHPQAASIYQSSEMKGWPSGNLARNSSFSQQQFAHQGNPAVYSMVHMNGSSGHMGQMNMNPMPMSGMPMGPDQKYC
SMILES,inhibition [1],inhibition [2]
CCOC(=O)C(=O)NNc1ccc(C)cc1,-7.17%,4.76%
COc1ccc(CNS(=O)(=O)c2ccc3c(c2)N(C(C)=O)CC(C)S3)cc1 (configuration not stated),7.83%,11.6%
COc1ccc2[nH]c(C(=O)N/N=C/c3ccc(O)cc3O)cc2c1,54.5% (active),45.9% (active)
COc1ccc2nc(NC(=O)C3CCN(S(=O)(=O)c4cccs4)CC3)sc2c1,20.3%,15.2%
C=CCSc1nsc(NC(=O)Nc2ccc(F)cc2)n1,-4.43%,-4.12%
COc1ccc(C(Cl)=C(C=O)c2ccc(OC)c(OC)c2)cc1OC,22.3%,-10.7%
CC(=O)c1ccc(Sc2nnnn2-c2ccccc2)c([N+](=O)[O-])c1,11.4%,-10.4%
COC(=O)c1ccccc1-c1ccc(C(c2c(C)[nH][nH]c2=O)c2c(C)[nH][nH]c2=O)o1,22.8%,-7.34%
O=C(NNc1ccccc1)c1ccc(Cl)c(Cl)c1,19.8%,58.7% (active)
CC(=O)Nc1ccc(OCC(O)Cn2c3ccccc3c3ccccc32)c(C)c1 (configuration not stated),-0.56%,-0.54%
Cc1cc(C=C2C(=O)c3ccccc3C2=O)c(C)n1-c1ccccc1,67.5% (active),43.2% (active)
c1cncc(CNc2ncnc3sc4c(c23)CCC4)c1,23.1%,9.1%
COc1cc(NC(=O)c2cccs2)c(C(=O)OCC(=O)c2cc(C)n(-c3ccc(F)cc3)c2C)cc1OC,5.85%,2.26%
N#Cc1c(NCc2ccccc2)ccnc1Cl,27.5%,15.9%
COc1ccc(NC(=O)N(C)C[C@H]2Oc3c(NC(=O)Nc4ccc(C(F)(F)F)cc4)cccc3C(=O)N([C@H](C)CO)C[C@@H]2C)cc1,10.2%,-6.34%
Cc1cc(C=C2C(=O)c3ccccc3C2=O)c(C)n1-c1cccc(C(=O)O)c1,23.3%,10.4%
Nc1nc2c(F)cccc2s1,-3.71%,0.2%
COc1cccc(CNC(=O)c2cc3c(c(-c4cccc(-c5cccc(C#N)c5)c4)n2)[C@H](CCO)N(S(=O)C(C)(C)C)C3)c1 (some centres not stated),-23%,0.36%
CCN(CC)c1ccc(/C=N/NC(=O)c2cnccn2)c(O)c1,45.2% (active),52.3% (active)
Cc1nnnn1/C(=C\c1ccccc1)C(=O)OCC(=O)Nc1cccc(S(=O)(=O)N(C)C)c1,-9.38%,13.2%
CC(=O)N1CCc2cc(S(=O)(=O)NCCC(=O)NCCc3ccc(Cl)cc3)ccc21,-9.13%,1.52%
